# Data taken from PubChem BioAssay AID651699 (Sanford-Burnham Center for Chemical Genomics, 2012).
# Out of some 360,000 compounds screened, about 2,100 (0.58%) were called active. For the sample, actives were picked, then their nearest neighbours and some compounds at random. Unmarked numbers belong to inactive results. No stated cut-off is given here; in the data, active means inhibition above about 36%; inactive means the rest.
# Target: NEDD8-conjugating enzyme Ubc12 (Homo sapiens) + NEDD8-activating enzyme E1 regulatory subunit (Homo sapiens) (UniProt P61081+Q13564)
# Assay: inhibitors of cullin neddylation, primary screen, biochemical, TR-FRET, uHTS, NAE and Ubc12 (AID 651699)
# Settings: at 25 µM, stronger effect = higher value
# NEDD8-conjugating enzyme Ubc12 (Homo sapiens) + NEDD8-activating enzyme E1 regulatory subunit (Homo sapiens), sequence (P61081 whole entry, looked up): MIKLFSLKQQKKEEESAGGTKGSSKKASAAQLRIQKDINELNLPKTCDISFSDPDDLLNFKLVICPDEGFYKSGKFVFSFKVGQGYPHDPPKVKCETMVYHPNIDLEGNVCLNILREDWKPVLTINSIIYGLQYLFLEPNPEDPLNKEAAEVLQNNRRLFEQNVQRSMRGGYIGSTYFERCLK
# NEDD8-conjugating enzyme Ubc12 (Homo sapiens) + NEDD8-activating enzyme E1 regulatory subunit (Homo sapiens), sequence (Q13564 whole entry, looked up): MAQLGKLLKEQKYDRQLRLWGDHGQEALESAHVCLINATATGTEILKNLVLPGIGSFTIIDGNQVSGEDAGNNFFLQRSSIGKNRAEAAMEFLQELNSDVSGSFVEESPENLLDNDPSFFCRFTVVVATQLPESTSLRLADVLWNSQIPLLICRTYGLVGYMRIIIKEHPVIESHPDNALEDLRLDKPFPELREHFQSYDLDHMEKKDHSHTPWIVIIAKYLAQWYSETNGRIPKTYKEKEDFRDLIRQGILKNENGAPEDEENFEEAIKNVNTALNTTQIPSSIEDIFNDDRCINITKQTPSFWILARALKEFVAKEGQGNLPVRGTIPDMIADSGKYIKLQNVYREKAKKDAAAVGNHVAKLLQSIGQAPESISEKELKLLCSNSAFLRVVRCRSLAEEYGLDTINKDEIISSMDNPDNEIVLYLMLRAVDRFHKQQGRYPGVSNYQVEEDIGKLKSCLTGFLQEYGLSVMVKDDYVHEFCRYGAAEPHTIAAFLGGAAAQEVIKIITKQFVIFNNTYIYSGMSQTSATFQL
row,SMILES,inhibition
1,CC1CCC2CCCCC2N1C(=O)c1cc([N+](=O)[O-])cc([N+](=O)[O-])c1 (stereo not drawn),-35.2%
2,CN(C)c1ccc2c(=O)[nH][nH]c(=O)c2c1,33.3%
3,O=C(Nc1c(-c2ccccc2)nc2c(Br)cc(Br)cn12)c1ccco1,-168%
4,CCOc1ccc(N(C(=O)c2snc(C(N)=O)c2N)C(C(=O)NCC2CCCO2)c2c[nH]c3ccccc23)cc1 (stereo not drawn),7.52%
5,COc1cc(NS(=O)(=O)c2ccc3ccccc3c2)c2ncccc2c1,50.3% (active)
6,CC1(C)S[C@@H]2[C@H](NC(=O)COc3ccccc3)C(=O)N2C1C(=O)OCc1ccccc1 (stereo partly drawn),3.84%
7,O=C(NC(Cc1c[nH]c2ccccc12)C(=O)N/N=C/c1ccc(Br)cc1)c1cccs1 (stereo not drawn),-5.72%
8,N/C(Cc1ccc([N+](=O)[O-])cc1)=N\OC(=O)C1CCCCC1,-35.6%
9,O=C(c1ccc(Cl)cc1)N1N=C(c2ccccn2)CC1(O)C(F)(F)F (stereo not drawn),46% (active)
10,Cc1noc(C)c1COc1ccc2ccc(=O)oc2c1,42.9% (active)
11,CC(NC(=O)CN1CCN(Cc2ccc(Cl)cc2)C1=O)c1ccc2c(c1)OCCO2 (stereo not drawn),-6.96%
12,COCCNC(=O)Nc1ccc2nc(-c3ccco3)c(-c3ccco3)nc2c1,49.3% (active)
13,O=C(CN1CCN(C(=O)C2CCCO2)CC1)Nc1c(Cl)cccc1Cl (stereo not drawn),10.6%
14,Cc1ccc(O)c(/C=N/NC(=O)COc2ccc3c(C)cc(=O)oc3c2)c1,17%
15,CCN(CCNC(=O)C1=C(C)C(=O)OC12CCC(C)CC2)c1ccccc1 (stereo not drawn),0.38%
16,CCOc1cc(C(=O)Nc2ccc(S(=O)(=O)Nc3cnc4ccccc4n3)cc2)cc(OCC)c1OCC,6.73%
17,COc1cc(C2/C(=C(\O)c3ccc4c(c3)CC(C)O4)C(=O)C(=O)N2c2nnc(C)s2)cc(OC)c1OC (stereo not drawn),-20.5%
18,Cc1ccc(NC(=O)CC2C(=O)N(Cc3ccccc3)C(=S)N2NC(=O)c2cccc(F)c2)c(C)c1 (stereo not drawn),2.05%
19,O=C(CNC(=O)c1ccc(Br)o1)NCC1CCCO1 (stereo not drawn),10.6%
20,CC1CCN(C(=O)CN(c2ccc(Oc3ccccc3)cc2)S(C)(=O)=O)CC1,0.77%
21,CC(C(=O)NC1CCCC1)N1CCN(S(=O)(=O)c2ccccc2Cl)CC1 (stereo not drawn),-0.01%
22,Cc1ccc(NC(=O)COc2ccc(/C=N\NC(=O)c3cccnc3)cc2)cc1C,56% (active)
23,Cc1ccc(NC(=O)CN(C)C(=O)COC(=O)C(C)(C)Oc2ccc(Cl)cc2)cc1,9.98%
24,O=C(NCc1cccc(Cl)c1)C1CCN(c2nnc(N3CCCC3=O)s2)CC1,9.68%

row,SMILES,inhibition
1,c1ccc(-c2[nH]ncc2-c2nc3ccccc3[nH]2)cc1,44.3% (active)
2,CC1CCCCC1NC(=O)Cn1cnc2c1c(=O)n(C)c(=O)n2C (stereo not drawn),5.44%
3,O=C(Cn1cc(/C=N/NC(=O)c2cccc(C(F)(F)F)c2)c2ccccc21)Nc1ccc(F)cc1,44% (active)
4,CC(=O)Nc1cc(-c2ccc(N3CCN(C)CC3)cc2)cn2c(-c3ccc(F)cc3)cnc12,42.2% (active)
5,COC(=O)C1(O)CC(C(C)C)=NN1C(=O)c1ccc(Cl)cc1 (stereo not drawn),10.8%
6,CCN1CCCC1CNc1ncnc2c1[nH]c1ccc(F)cc12 (stereo not drawn),37% (active)
7,CCOc1cc(C2C(C(=O)OC)=CN(C3CCCC3)C=C2C(=O)OC)cc(Br)c1O,-306%
8,CC(C)c1ccc(/C=C/C(=O)NCCCN2CCOCC2)cc1,6.59%
9,O=C(O)c1ccc2c(=O)n3c(nc2c1)/C(=C/c1ccc(OC(F)F)cc1OC(F)F)CC3,41% (active)
10,COc1cc(NC(=O)CCNC(=O)Cn2ccc3ccccc3c2=O)cc(OC)c1OC,5.61%
11,Cc1ccc(O)c(NC(=S)NC(=O)COc2ccc(Br)cc2)c1,12.7%
12,Cc1cccc(CC(=O)Nc2c3c(nn2-c2cccc(Cl)c2)CS(=O)C3)c1 (stereo not drawn),4.67%
13,CSCCC(NC(=O)c1ccc(Cl)cc1Cl)C(=O)NNC(=O)c1csc(N2CCOCC2)n1 (stereo not drawn),31%
14,COc1cccc(Nc2nnc(SCC(=O)N3CC(C)OC(C)C3)s2)c1 (stereo not drawn),-4.5%
15,C/C(=N\Nc1nc(N2CCOCC2)nc(N2CCOCC2)n1)c1ccc([N+](=O)[O-])cc1,-9.47%
16,O=C(CCN1C(=O)c2ccccc2C1=O)C1=NN[C@@H]2C(=O)N(c3ccc(F)cc3)C(=O)[C@H]12,-15%
17,CCN1CCCC1CNC(=O)Cn1cnc2ccc(S(=O)(=O)N3CCC(C)CC3)cc2c1=O (stereo not drawn),-2.38%
18,Cc1cccc(N)c1SC1CCCCC1O (stereo not drawn),6.45%
19,CCOc1cc(/C=N/NC(=O)c2cccc(S(=O)(=O)N3CCOCC3)c2)ccc1OCC(=O)N(C)C,6.83%
20,CCN(CC)C(=O)C1=C(C)N(Cc2ccc(C(C)(C)C)cc2)C(=O)C(CC(=O)NCc2cccc3ccccc23)C1 (stereo not drawn),-9.92%
21,COC(=O)c1cc2c(N)c(C(=O)c3ccc(Cl)cc3)sc2nc1C(OC)OC,12.2%
22,Cc1cc(N)n2nc(-c3ccc(C(C)(C)C)cc3)cc2n1,40.5% (active)
23,CCOc1ccc(NC(=O)c2ccc(CSc3nnnn3C)cc2)cc1,1.1%
24,CC1=CC2=NC(=O)/C(=C/c3coc4ccccc4c3=O)C(=N)N2O1,-38.8%

row,SMILES,inhibition
1,O=C(N/N=C/c1ccsc1)c1cc(O)cc(O)c1,-1.8%
2,Cc1ccc(-c2cc(C(=O)N/N=C/C=C/c3ccccc3)n[nH]2)o1,-6.17%
3,C[C@H](O)[C@@H]1C(=O)N2CCc3ccc(N4CCOCC4)cc3[C@@H]2C[C@@H]1N(C)C(=O)C(C)(C)C,22%
4,O=C(O)C1C2C=CC(C2)C1C(=O)NCc1ccccc1 (stereo not drawn),-4.12%
5,CC(=O)Cc1nsc(NC(=O)c2ccc(Cl)cc2Cl)n1,12.4%
6,CCOC(=O)C1=C(O)/C(=C/c2cc(C)n(-c3ccccc3)c2C)N=C1C,16.8%
7,Cc1nn(-c2ccccc2)c(NC(=O)c2cccs2)c(-c2ccc(Cl)cc2)c1=O,5.28%
8,CC(=O)NS(=O)(=O)c1ccc(N/C(N)=N/c2nc(C)cc(C)n2)cc1,-11.7%
9,O=c1cc(CN2CCCCCCC2)c2c(ccc3ccccc32)o1,47.4% (active)
10,CC1=C(C(=O)OCC2CCCCC2)C(c2ccc(F)cc2)NC(=O)N1 (stereo not drawn),10.3%
11,CCOC(=O)C1=C(N)N2C(=O)C(C)SC2=C(C(=O)OCC)C1c1cc(OC)c(OC)c(OC)c1 (stereo not drawn),-1.53%
12,CCOc1ccc2nc(NCCNC(=O)C(C)(C)C)c(C)cc2c1,42.5% (active)
13,Cc1ccc(C(CNC(=O)Nc2cccc(C)c2)N2CCN(C)CC2)cc1 (stereo not drawn),-3.56%
14,O=C(CCc1nnc(Cc2ccc3c(c2)OCO3)o1)NCCc1ccccc1Cl,-1.6%
15,O=C(NC(=S)Nc1ccc(Cl)c(C(=O)O)c1)c1cncc(Br)c1,-4.06%
16,O=C(/C=C/c1cn(-c2ccccc2)nc1-c1ccc2c(c1)OCCO2)NCCCN1CCOCC1,46.4% (active)
17,Cc1ncc(CO)c(/C=N/NC(=O)c2cccc(S(=O)(=O)N3CCCC3)c2)c1O,47.2% (active)
18,CCN(CC)c1ccc(/C=N/NC(=O)CNC(=O)c2cccs2)cc1,55.1% (active)
19,COCCNC(=O)CN(Cc1ccco1)C(=O)CCC(=O)Nc1nccs1,0.84%
20,CC[C@]12c3[nH]c4ccc(Cl)cc4c3CCN1C(=O)[C@@H](CC(=O)NCCCOC)C[C@@H]2C(=O)N1CCN(C(=O)c2ccco2)CC1,3.68%
21,Cc1cc(C)c(C=NNc2nc3c([nH]2)c(=O)n(C)c(=O)n3C)c(C)c1,39.2% (active)
22,CCCN(c1ccc(C(C)C)cc1)S(=O)(=O)c1c(C)[nH]c(=O)[nH]c1=O,-4.15%
23,C=CCNC(=O)c1ccc2c3n(nc2c1)-c1ccc(C)cc1CO3,49.5% (active)
24,O=C(NNC1=NCCC1)c1cccc(S(=O)(=O)N2CCCCC2)c1,3.17%

row,SMILES,inhibition
1,Oc1ccc(-c2[nH]ncc2-c2nc3ccccc3s2)c(O)c1,-10.2%
2,CCN(CC(=O)Nc1c(F)cccc1F)C(=O)c1cnc(C)cn1,-6.81%
3,CCN(CC(=O)NCc1cccs1)c1nnnn1-c1ccccc1,0.19%
4,CN(Cc1nc2ccccc2c(=O)[nH]1)Cc1cc(=O)oc2ccc3ccccc3c12,10.8%
5,CCOC(=O)N1CCC(NC(=O)CN2C(=O)COc3ccc(C(C)(C)C)cc32)CC1,-0.68%
6,CCC(CC)C(=O)N1CC(=O)Nc2ccc(Br)cc2C1c1ccccc1 (stereo not drawn),-1.94%
7,Cc1cc(=O)[nH]c(Nc2cccc(Br)c2)n1,-6.28%
8,O=C(NNc1c2ccccc2nc2ccccc12)c1cc2ccccc2cc1O,-10.9%
9,CCSC1=NCCN1S(=O)(=O)c1ccc(F)cc1,8.82%
10,CCOc1ccc(C2c3[nH]c4ccccc4c3CCN2Cc2cn(CC)nc2C)cc1 (stereo not drawn),22.4%
11,O=C(Nc1cc(F)ccc1F)c1ccc2c(=O)n3c(nc2c1)CCC3,8.53%
12,COC(=O)c1ccc2c(c1)S(=O)(=O)NC(=NCCCN1CCOCC1)S2,-10.1%
13,NC(=O)Cn1c(=O)oc2ccccc21,4.87%
14,O=C(Nc1ccc(Cl)cc1)C1Cc2c(-c3ccc4c(c3)OCO4)ccnc2O1 (stereo not drawn),25.3%
15,Oc1cccc(C2c3[nH]c4ccccc4c3CCN2Cc2cnn(-c3ccccc3)c2)c1 (stereo not drawn),25.4%
16,CCOc1ccc(Cl)cc1-c1cc(C(=O)NCc2cccs2)[nH]n1,-0.82%
17,CC(Sc1nc2c([nH]c3ccccc32)c(=O)n1C)c1ccccc1 (stereo not drawn),-4.19%
18,COc1cc(C2NC(=O)NC(c3ccccc3)=C2C(C)=O)c(Br)cc1OCC(N)=O (stereo not drawn),9.92%
19,COc1ccc(/C=C(\C#N)c2c[nH]c3ccccc23)cc1,44.5% (active)
20,N#Cc1ccc(S(=O)(=O)NCC(=O)OCC(=O)NCCc2ccccc2)cc1,-11.3%
21,CC(C)OC(=O)c1ccc(COc2ccc3ccc(=O)oc3c2)o1,32.9%
